Screening results (PubChem BioAssay)
CASP6 VEID inh: blocks human caspase-6 cleavage activity; purified caspase-6, Z-VEID-R110 cleavage fluorescence; P55212; inhibition, % at 12.5 µM; 0.53% of 350,000 active;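 active = mean inhibition across replicates at least about 35%, with every replicate also reaching that limit, limit read from the data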;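 also: 0% = median of neutral control wells and 100% = no fluorescence left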
Target sequence (P55212 24-179 limits assumed): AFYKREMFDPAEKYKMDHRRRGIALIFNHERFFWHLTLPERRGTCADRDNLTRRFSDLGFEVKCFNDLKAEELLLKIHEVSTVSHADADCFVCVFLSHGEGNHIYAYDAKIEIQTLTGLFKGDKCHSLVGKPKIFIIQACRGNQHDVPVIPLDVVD
Target sequence (P55212 194-293 limits assumed): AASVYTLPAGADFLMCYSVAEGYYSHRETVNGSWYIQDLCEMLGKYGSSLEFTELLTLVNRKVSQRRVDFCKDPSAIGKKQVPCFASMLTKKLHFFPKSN
ALR inh: human ALR oxidase inhibition via reduced H2O2. inhibition, % (test concentration not listed). purified ALR, DTT oxidation, H2O2 HRP-luminol luminescence. 3.8% of 290,000 active;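 active = mean replicate inhibition above about 79%, with every replicate also reaching it, limit read from the data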
Target sequence (P55789 whole entry, looked up): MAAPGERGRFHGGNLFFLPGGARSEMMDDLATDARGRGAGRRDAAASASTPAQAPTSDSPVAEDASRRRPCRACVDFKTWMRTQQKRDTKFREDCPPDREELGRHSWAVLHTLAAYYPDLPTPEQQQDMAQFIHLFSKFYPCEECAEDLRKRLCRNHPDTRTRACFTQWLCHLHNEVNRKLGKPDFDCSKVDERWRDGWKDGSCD
Glyco luc inh: blocks N-linked glycosylation in D54 reporter cells | AID 588692 | reporter increase, % at 12.5 µM | 0.23% of 360,000 active | D54 ERlucT glycosylation luciferase reporter, 24 h; percent of 100 nM tunicamycin response;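 active = mean luciferase reporter signal, scaled so untreated is 0 and the glycosylation-blocking control 100, at or above a set limit in every replicate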;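 also: luciferase carries N-glycosylation sites so blocking glycosylation raises the light; 0% = median of neutral control wells and 100% = median of 100 nM tunicamycin wells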
NSD2 HMT inh: NSD2 (human) methyltransferase inhibition; O96028; NSD2 peptide methylation, AlphaScreen, 120 min; inhibition, % at 12.5 µM; 0.54% of 310,000 active; AID 743445; in the data active = inhibition above about 50%
CDK5 inh: inhibitors of human CDK5/p35 kinase; Q00535+Q15078; Recombinant CDK5/p35, ADP-Glo luminescence, 60 min; inhibition, % at 10 µM; 0.01% of 330,000 active;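 active = highest replicate inhibition of at least 50% and at least 75% of replicates reaching 50%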;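 also: plate controls were DMSO neutral control for no effect and GW8510 at 10 µM for full effect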
Mot1-301 SUMO: inhibitors of SUMOylation pathway: yeast Mot1-301 growth rescue | growth rescue, % at 18.8 µM | AID 2716 | 1% of 320,000 active | S. cerevisiae Mot1-301 growth rescue, ATP luminescence, 38.5C; percent above DMSO median, 100 means doubled;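 active = every valid replicate shows activation above 250% relative to neutral control wells; inactive = the rest, any valid replicate at or below 250%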;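 also: OY570 slx delta 5 strain wells were the positive control but not used for scaling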
* hit, by the source's call; nt = no result shown. Most compounds without a hit are left out; they make up all but 3.9% or so of the library.

SMILES	CASP6 VEID inh	ALR inh	Glyco luc inh	NSD2 HMT inh	CDK5 inh	Mot1-301 SUMO
O=C(NNS(=O)(=O)c1cc(Cl)cc(Cl)c1)c1sccc1-n1cccc1	nt	88*	1	3	-1	-5
O=C1C2C3C=CC(CC3)C2C(=O)N1c1nccs1 (configuration not stated)	67*	0	1	27	1	7
O=C(C[C@H]1CC[C@H](NC(=O)Nc2ccc3c(c2)OCO3)[C@H](CO)O1)NCc1ccc(F)cc1	-13	nt	nt	nt	nt	nt
COc1cc(/C=C2/C(=O)CNC2=O)ccc1O	nt	99*	1	0	1	3
Cc1ccc(S(=O)(=O)c2cc(Nc3ccccc3)ccc2O)cc1	15	100*	2	nt	0	2
CCOC(=O)c1ccc(NC(=O)CN2C(=O)NC3(CCCCCC3)C2=O)cc1	-2	-7	-1	0	-3	612
CCOC(=O)COc1cccc2c(=O)n(CC(=O)N3CCCCC3)ccc12	-2	nt	1	-1	3	-16
O=C(Nc1ccc2c(c1)OCO2)N1CCN(c2ccccc2)CC1	-4	58	0	-4	-1	16
O=C(CSc1nnnn1C1CCCCC1)Nc1ccccc1F	-1	6	1	-1	-1	0
COc1ccc(S(=O)(=O)Nc2ccc3c(c2)[C@@H]2C[C@H](CC(=O)O)O[C@H](CO)[C@@H]2O3)cc1	3	nt	nt	nt	nt	nt
O=C(c1cc(-c2cccnc2)nc2ccccc12)N1CCCc2ccccc21	nt	95*	2	1	0	-2
CCOC(=O)CSC1=Nc2ccccc2C2=NC(CC(=O)NCc3ccccc3)C(=O)N12 (configuration not stated)	nt	98*	0	1	4	-2
Cc1ccc(N(CCC#N)C(=O)CSc2ccc3c(c2)OCCO3)cc1	nt	99*	-2	-2	1	-8
CCN1[C@H](C(=O)N(C)C)[C@@H](CO)[C@@H]2Cn3c(ccc(-c4cccc(OC)c4)c3=O)[C@@H]21	-5	nt	nt	nt	nt	nt
CCCCN(C(=O)c1cccc(N2C(=O)c3ccccc3C2=O)c1)c1c(N)n(CC(C)C)c(=O)[nH]c1=O	2	-1	1	3	-2	12
COC(=O)c1ccccc1NC(=S)NC(=O)c1ccccc1C	nt	97*	13	3	0	-15
COc1ccccc1-c1cn(CC[C@H]2CC[C@@H](NC(=O)C3CCC3)[C@H](CO)O2)nn1	0	nt	nt	nt	nt	nt
CN(C(=O)CSc1nc2ccccc2s1)c1c(N)n(Cc2ccccc2)c(=O)[nH]c1=O	1	99*	-1	-1	1	nt
CS(=O)(=O)N1CC(=O)N2[C@H](C1)[C@@H](c1ccc(C#CCc3ccccc3)cc1)[C@@H]2CO	1	nt	nt	nt	nt	nt
Cc1ccccc1CSCCNC(=O)CCSc1ccccc1	-1	2	0	-2	-1	322*
Cc1cnc(C(=O)Nc2ccc(C(=O)N3CCCCC3)cc2)cn1	nt	100*	-1	1	-1	-3
Cc1ccc(NC2CCCCC2NS(=O)(=O)c2ccccc2)c(C)c1 (configuration not stated)	4	86*	-4	4	-1	76
CCCN1C[C@@H](C)[C@@H](OC)CN(C)C(=O)c2cc(NC(=O)c3cnccn3)ccc2OC[C@@H]1C	5	nt	nt	nt	nt	nt
C[C@@H]1CN([C@@H](C)CO)C(=O)c2cc(-c3cccc(F)c3)cnc2O[C@H]1CN(C)S(=O)(=O)c1cccc(F)c1	-1	nt	nt	nt	nt	nt
CN(C)c1ccc(NC(=O)C(=O)C2C(=O)Nc3ccccc32)cc1 (configuration not stated)	2	58	1	1	2	229
SMILES	CASP6 VEID inh	ALR inh	Glyco luc inh	NSD2 HMT inh	CDK5 inh	Mot1-301 SUMO
COc1cc(CN2CC3(CCN(C(=O)c4cccnc4)CC3)c3c([nH]c4cc(OC)ccc34)[C@@H]2CO)cc(OC)c1	0	nt	nt	nt	nt	nt
COc1cc(/C=N/NC(=O)CN(Cc2ccco2)S(=O)(=O)c2ccccc2)ccc1O	nt	100*	0	0	2	-3
C[C@@H]1CN([C@@H](C)CO)S(=O)(=O)c2ccc(C#Cc3ccccc3F)cc2O[C@@H]1CN(C)CC1CC1	2	nt	nt	nt	nt	nt
C[C@@H]1CCCCO[C@@H](CN(C)S(=O)(=O)c2ccc(Cl)cc2)[C@H](C)CN([C@H](C)CO)C(=O)c2cc(NC(=O)NC3CCCCC3)ccc2O1	-2	nt	nt	nt	nt	nt
CC1Cc2nc(SCC(=O)Nc3ccc(F)cc3)n(C)c(=O)c2S1 (configuration not stated)	nt	98*	2	nt	-3	185
COC(=O)Nc1ccc(SCC(=O)c2ccccc2)cc1	0	99*	-1	-6	1	3
O=C(O)c1cccc(N2C(=O)c3cccc4cccc(c34)C2=O)c1	0	-1	0	1	0	-12
C[C@@H]1CN([C@H](C)CO)C(=O)c2cc(NS(=O)(=O)c3cn(C)cn3)ccc2O[C@@H](C)CCCCO[C@@H]1CN(C)C(=O)CCCN(C)C	36*	nt	nt	nt	nt	nt
COc1ccccc1N1CCN(CCc2n[nH]c(=S)n2-c2ccccc2)CC1	nt	97*	2	-1	0	6
CN1CCN(C(=O)C[C@@H]2CC[C@H]3[C@@H](COc4ccc(NC(=O)C5CCC5)cc4C(=O)N3C)O2)CC1	-3	nt	nt	nt	nt	nt
Cc1ccc2c(C)c(C(=O)N(C)C(C)c3ccon3)oc2c1C (configuration not stated)	-2	-4	2	-1	-2	-6
C[C@@H]1CN([C@@H](C)CO)C(=O)c2cc(NC(=O)Nc3ccc(F)cc3)ccc2O[C@H]1CN(C)C	1	nt	nt	nt	nt	nt
CNC(=O)[C@@]1(C)C=C[C@@H](Cc2ccccc2)N1C(=O)OC	nt	-4	1	nt	-1	271*
Cc1cc(NC(=O)c2cc(-c3ccc(OC(C)C)cc3)nc3ccccc23)no1	-4	-2	-1	-8	2	312*
O=C(Nc1ccc(O)cc1)c1ccc(NC(=O)C2CCCO2)cc1 (configuration not stated)	1	99*	3	-1	-1	-11
CC(=O)OC[C@]12CC[C@H]3[C@@](C)(CC[C@H]4C(C)(C)CCC[C@]34C)[C@@H]1C[C@H](C1=CC(=O)O[C@H]1OC(C)=O)O2	nt	7	nt	nt	nt	910*
CCN1/C(=C2/SC(=S)N(NC(C)=O)C2=O)Sc2ccc(OC)cc21	-3	67	-1	3	-1	0
CCOc1ccc2nc(SCC(=O)Nc3ccc4c(c3)OCCO4)[nH]c2c1	nt	-4	-1	8	0	69
O=C(NNC(=O)C1[C@H]2CCCC[C@@H]12)c1ccc(=O)oc1 (some centres not stated)	21	96*	0	4	1	6
CC(=C/c1ccccc1)/C=N/n1c(-c2ccco2)n[nH]c1=S	1	97*	-2	33	0	-16
